Assay results published in PubChem BioAssay (Tox21).
Results filed as inconclusive are left out. Activity calls are given as the source filed them. Unless noted, the call rests on the fitted dose curve; in most records, active means well fitted curve in the direction sought with a large enough effect in the repeat runs; inconclusive means weak or mixed curves; inactive means no such curve, though single readings can be large; an effect the other way counts as inactive or inconclusive.

Assays:
[1] = qHTS assay to identify small molecule agonists of the sonic hedgehog signaling (Shh) pathway - cell viability counter screen (AID 1259366); further: nearly all actives have a fitted effect of over 50% in size
How it was run: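 Stable Gli1-Luc NIH/3T3 clone, 2,000 cells/well. Compound exposure 24hr at 37C. Read-out: CellTiter-Fluor fluorescence.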

[2] = qHTS assay to identify small molecule antagonists of the sonic hedgehog signaling (Shh) pathway - cell viability counter screen (AID 1259367); further: nearly all actives have a fitted effect of over 55% in size
How it was run: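 Viability was read by CellTiter-Fluor fluorescence in the same wells, reagent added 23 hr into compound treatment and incubated 1 hr at 37C. The 3T3 Gli1-Luc reporter cells (2,000/well) received conditioned medium after compound and ran 24 hr.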

[3] = qHTS assay to identify small molecule agonists of the sonic hedgehog signaling (Shh) pathway (AID 1259368; calls by dose curve;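 further: NIH/3T3-derived 3T3Gli1-Luc cells carrying a stable Gli1-driven firefly luciferase reporter; series mostly up to about 92 µM; nearly all actives have a fitted effect of over 15% in size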)
How it was run: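 Following a 24 hr incubation with DMSO-dissolved compounds at 37 C, 5% CO2, Gli1-Luc NIH/3T3-derived cells received luciferase reagent for 30 min at room temperature prior to luminescence measurement.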

[4] = qHTS assay to identify small molecule antagonists of the sonic hedgehog signaling (Shh) pathway (AID 1259369; calls by dose curve; further: nearly all actives have a fitted effect of over 45% in size; further: potency means the concentration at half of the fitted maximal effect)
How it was run: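 Read-out is luminescence from a firefly luciferase gene controlled by the Gli1 response element, in 3T3Gli1-Luc cells pre-incubated 4hr then exposed to compounds and conditioned medium for 24hr.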

[5] = molecular target: Estrogen receptor beta (Homo sapiens) (UniProt Q92731); assay: qHTS assay to identify small molecule agonists of the estrogen receptor beta (ER-beta) signaling pathway (AID 1259377; active means well fitted activation curve with a large enough effect in the signal ratio in the repeat runs, not every such curve was filed as active; the % refers to the signal ratio)
How it was run: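 Measured by fluorescence intensity from a B/G FRET beta-lactamase substrate (2 h, room temperature) in ER-beta-UAS-bla HEK293T cells treated with DMSO-dissolved compounds for 16 hr at 37C and 5% CO2.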

[6] = molecular target: Estrogen receptor beta (Homo sapiens) (UniProt Q92731); assay: qHTS assay to identify small molecule antagonists of the estrogen receptor beta (ER-beta) signaling pathway (AID 1259378; active means well fitted inhibition curve with a large enough effect in the signal ratio in the repeat runs, not every such curve was filed as active; the % refers to the signal ratio)
How it was run: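 Antagonist mode: compounds added to beta-lactamase reporter HEK293T ER-beta-UAS cells stimulated with E2 (1nM final), 16 hr at 37C. LiveBLAzer B/G FRET substrate, 2 hours room temperature, fluorescence read-out.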

[7] = qHTS assay to identify small molecule agonists of the androgen receptor (AR) signaling pathway in the presence of an antagonist - cell viability counter screen (AID 1259379);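 further: MDA-kb2 human breast cancer cells carrying an MMTV luciferase reporter; series mostly up to about 92 µM; nearly all actives have a fitted effect of over 25% in size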
How it was run: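 Each compound was tested at 15 concentrations on MDA-kb2 cells in the presence of 3.0uM nilutamide. Viability was measured by CellTiter-Fluor fluorescence after a 16 hr incubation at 37C in a CO2-free atmosphere.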

[8] = qHTS assay to identify small molecule antagonists of the estrogen receptor beta (ER-beta) signaling pathway - cell viability counter screen (AID 1259382);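 further: HEK293T cells carrying ER-beta-UAS-bla reporter stimulated with estradiol; series mostly up to about 92 µM; nearly all actives have a fitted effect of over 55% in size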
How it was run: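 CellTiter-Glo ATP luminescence measured after the LiveBLAzer read in the same wells; ER-beta-UAS-bla HEK293T cells, 16 hr compound treatment with 1nM 17-beta-estradiol agonist at 37C, 5% CO2.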

[9] = molecular target: Estrogen receptor (Homo sapiens) (UniProt P03372); assay: qHTS assay to identify small molecule agonists of the estrogen receptor alpha (ER-alpha) signaling pathway in the presence of an antagonist (AID 1259383; calls by dose curve; further: top concentration of the series differs between compounds; nearly all actives have a fitted effect of over 15% in size)
How it was run: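 Luminescent ERE-luciferase reporter, VM7Luc4E2 cells (endogenous ER-alpha); 10.0nM ICI-182,780 final; 15-point compound titration; 22hr at 37C; ONE-Glo, 30min RT.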

[10] = qHTS assay to identify small molecule agonists or antagonists of the thyroid stimulating hormone receptor (TSHR) signaling pathway - wild type cell line counter screen (AID 1259384; calls by dose curve)
How it was run: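 Counter screen in untransfected Hek293: compounds (15-point titration, triplicate) plus phosphodiesterase inhibitor Ro20-1724 added after 18 h plating; 30 min RT. Intracellular cAMP via competitive d2/cryptate immunoassay, 1 h incubation.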

[11] = molecular target: Thyrotropin receptor (Homo sapiens) (UniProt P16473); assay: qHTS assay to identify small molecule antagonists of the thyroid stimulating hormone receptor (TSHR) signaling pathway (AID 1259385; calls by dose curve; further: nearly all actives have a fitted effect of over 20% in size)
How it was run: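 Antagonist mode: compound-treated TSHR-expressing HEK293 cells were stimulated with 1.5 ng/mL TSH (final) in presence of Ro20-1724 for 30 min at RT. HTRF cAMP detection after 1 h; each compound tested at 15 concentrations, triplicate.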

[12] = qHTS assay to identify small molecule agonists of the estrogen receptor alpha (ER-alpha) signaling pathway in the presence of an antagonist - cell viability counter screen (AID 1259386);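 further: series mostly up to about 92 µM; cells exposed to compounds for 22 h at 37 °C before the viability read; nearly all actives have a fitted effect of over 30% in size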
How it was run: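 Using estrogen-depleted VM7Luc4E2 cells, the 15-concentration compound series was applied together with 10.0nM ICI-182,780 and incubated 22hr at 37C/5% CO2. Cell viability was then scored by CellTiter-Fluor.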

[13] = molecular target: Progesterone receptor (Homo sapiens) (UniProt P06401); assay: qHTS assay to identify small molecule agonists of the progesterone receptor (PR) signaling pathway (AID 1346784; calls by dose curve; further: nearly all actives have a fitted effect of over 30% in size)
How it was run: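 The screen uses PR-UAS-bla HEK 293T cells in charcoal-stripped serum (2%). Compounds are applied for 16 hr at 37C after a 6 hr pre-incubation, and reporter activity is detected with a FRET beta-lactamase substrate after 2 hr at room temperature.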

[14] = molecular target: Progesterone receptor (Homo sapiens) (UniProt P06401); assay: qHTS assay to identify small molecule antagonists of the progesterone receptor (PR) signaling pathway (AID 1346795; active means well fitted inhibition curve with a large enough effect in the signal ratio in the repeat runs, not every such curve was filed as active; the % refers to the signal ratio)
How it was run: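 After 6 hr plating at 37C in 2% stripped-serum medium, PR-UAS-bla HEK293T cells got compounds, then 1 nM R5020. Sixteen hours later, LiveBLAzer substrate was applied for 2 hr at room temperature and fluorescence was recorded.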

[15] = qHTS assay to identify small molecule agonists of the progesterone receptor (PR) signaling pathway - cell viability counter screen (AID 1346799; calls by dose curve; further: nearly all actives have a fitted effect of over 45% in size)
How it was run: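 Viability was scored by ATP luminescence (CellTiter-Glo, 30 min, room temperature) in the same wells used for the reporter readout, after 16 hr compound exposure of PR-UAS-bla HEK293T cells.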

[16] = qHTS assay to identify small molecule antagonists of the TGF-beta/Smad signaling pathway - cell viability counter screen (AID 1346824); further: nearly all actives have a fitted effect of over 50% in size
How it was run: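 Cytotoxicity counter-screen run in the same wells as the beta-lactamase Smad reporter read: CellTiter-Glo luminescence after 30 min at room temperature. HEK 293T SBE-bla cells had 5 hr compound exposure at 37 C with TGF-beta1 (0.25 ng/mL stock).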

[17] = qHTS assay to identify small molecule agonists of the TGF-beta/Smad signaling pathway - cell viability counter screen (AID 1346829); further: top concentration of the series differs between compounds; nearly all actives have a fitted effect of over 45% in size
How it was run: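 In parallel with the Smad reporter read, viability of HEK 293T cells stably carrying SBE-bla is quantified by ATP luminescence following 5 hr compound treatment.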

[18] = qHTS assay to identify small molecule agonists of the estrogen receptor beta (ER-beta) signaling pathway - cell viability counter screen (AID 1259380); further: nearly all actives have a fitted effect of over 30% in size
How it was run: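 Compounds dissolved in DMSO were pin-transferred onto ER-beta-UAS-bla HEK293T cells that had settled 6 hr, and exposure ran 16 hr at 37C. Following the reporter read, CellTiter-Glo luminescence after 30 min at room temperature indicated cytotoxicity.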

[19] = qHTS assay to identify small molecule antagonists of the progesterone receptor (PR) signaling pathway - cell viability counter screen (AID 1346798); further: series mostly up to about 92 µM; nearly all actives have a fitted effect of over 50% in size
How it was run: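 Viability was determined by ATP-based luminescence (CellTiter-Glo) in PR-UAS-bla HEK293T cells cultured in 2% charcoal-stripped serum and incubated 16 hr with compounds under R5020 stimulation.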

[20] = molecular target: Androgen receptor (Homo sapiens) (UniProt P10275); assay: qHTS assay to identify small molecule agonists of the androgen receptor (AR) signaling pathway in the presence of an antagonist (AID 1259381; calls by dose curve; further: nearly all actives have a fitted effect of over 15% in size)
How it was run: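 Plated MDA-kb2 cells (3,000/well) were pre-incubated 5hr, given nilutamide (3.0uM final) or buffer, then dosed with compounds in DMSO at 15 concentrations. Luciferase activity was quantified by luminescence after 16hr at 37C.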
On the % scale 0 is the no-effect control and ±100 the full control effect.

Chain of Thyrotropin receptor (Homo sapiens) (P16473 whole entry, looked up): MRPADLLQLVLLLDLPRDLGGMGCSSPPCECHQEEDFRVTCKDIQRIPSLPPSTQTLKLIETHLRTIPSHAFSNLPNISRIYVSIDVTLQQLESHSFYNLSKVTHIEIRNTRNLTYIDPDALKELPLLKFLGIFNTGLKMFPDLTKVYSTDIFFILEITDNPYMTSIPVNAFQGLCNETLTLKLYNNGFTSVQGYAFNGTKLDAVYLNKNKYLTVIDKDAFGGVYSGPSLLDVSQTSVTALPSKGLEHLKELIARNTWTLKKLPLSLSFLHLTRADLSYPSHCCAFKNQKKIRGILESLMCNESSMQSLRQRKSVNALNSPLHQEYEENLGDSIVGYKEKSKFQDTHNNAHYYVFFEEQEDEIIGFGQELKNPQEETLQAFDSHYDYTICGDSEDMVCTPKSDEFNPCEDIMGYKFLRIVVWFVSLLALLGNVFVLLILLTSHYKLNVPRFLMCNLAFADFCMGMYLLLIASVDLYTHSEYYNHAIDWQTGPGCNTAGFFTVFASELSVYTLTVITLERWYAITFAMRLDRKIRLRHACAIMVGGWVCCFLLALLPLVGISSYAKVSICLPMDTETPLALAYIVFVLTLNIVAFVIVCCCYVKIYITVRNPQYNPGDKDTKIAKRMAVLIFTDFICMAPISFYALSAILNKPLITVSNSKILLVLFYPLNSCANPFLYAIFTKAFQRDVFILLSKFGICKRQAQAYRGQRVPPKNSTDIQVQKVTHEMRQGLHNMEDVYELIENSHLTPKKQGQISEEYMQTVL
Chain of Estrogen receptor (Homo sapiens) (P03372 whole entry, looked up): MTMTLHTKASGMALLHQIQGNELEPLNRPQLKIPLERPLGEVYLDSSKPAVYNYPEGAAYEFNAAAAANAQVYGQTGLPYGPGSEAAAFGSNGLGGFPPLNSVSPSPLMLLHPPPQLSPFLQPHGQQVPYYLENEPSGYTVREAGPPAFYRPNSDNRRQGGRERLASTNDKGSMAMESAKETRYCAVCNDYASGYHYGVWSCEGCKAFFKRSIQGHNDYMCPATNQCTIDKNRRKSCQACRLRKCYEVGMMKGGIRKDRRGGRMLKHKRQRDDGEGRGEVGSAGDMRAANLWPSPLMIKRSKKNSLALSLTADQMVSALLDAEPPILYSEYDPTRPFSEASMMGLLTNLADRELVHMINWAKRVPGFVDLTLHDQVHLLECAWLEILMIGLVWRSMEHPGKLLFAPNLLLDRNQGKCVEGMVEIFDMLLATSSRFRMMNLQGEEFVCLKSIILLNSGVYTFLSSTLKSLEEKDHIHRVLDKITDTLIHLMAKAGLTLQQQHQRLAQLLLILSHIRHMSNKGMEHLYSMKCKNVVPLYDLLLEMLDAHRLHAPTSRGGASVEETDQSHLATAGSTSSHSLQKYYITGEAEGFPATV
Chain of Progesterone receptor (Homo sapiens) (P06401 whole entry, looked up): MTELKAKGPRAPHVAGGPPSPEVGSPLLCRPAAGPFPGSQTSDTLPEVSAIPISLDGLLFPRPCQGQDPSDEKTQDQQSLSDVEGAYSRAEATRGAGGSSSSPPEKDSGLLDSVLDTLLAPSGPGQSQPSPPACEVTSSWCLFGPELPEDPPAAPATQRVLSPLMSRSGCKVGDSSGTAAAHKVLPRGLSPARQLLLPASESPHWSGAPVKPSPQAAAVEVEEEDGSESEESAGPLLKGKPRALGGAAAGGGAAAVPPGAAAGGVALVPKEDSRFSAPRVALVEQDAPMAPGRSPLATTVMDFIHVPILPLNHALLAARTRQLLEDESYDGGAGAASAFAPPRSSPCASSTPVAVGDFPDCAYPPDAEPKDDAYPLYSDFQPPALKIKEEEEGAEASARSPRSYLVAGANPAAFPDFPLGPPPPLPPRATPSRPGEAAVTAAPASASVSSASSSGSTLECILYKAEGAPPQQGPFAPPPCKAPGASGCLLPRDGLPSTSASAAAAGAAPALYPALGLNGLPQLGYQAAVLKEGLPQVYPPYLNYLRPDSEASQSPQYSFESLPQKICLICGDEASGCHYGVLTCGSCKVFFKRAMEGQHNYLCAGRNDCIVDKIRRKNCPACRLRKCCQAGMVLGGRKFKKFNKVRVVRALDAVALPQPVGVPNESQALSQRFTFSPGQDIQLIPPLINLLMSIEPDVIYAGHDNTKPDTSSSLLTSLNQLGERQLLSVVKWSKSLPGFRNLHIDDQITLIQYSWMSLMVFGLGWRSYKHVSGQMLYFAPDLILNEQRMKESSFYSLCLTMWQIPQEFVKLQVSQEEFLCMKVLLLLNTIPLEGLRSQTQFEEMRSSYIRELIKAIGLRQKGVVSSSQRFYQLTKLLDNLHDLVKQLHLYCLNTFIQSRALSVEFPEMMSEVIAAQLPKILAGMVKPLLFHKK
Chain of Estrogen receptor beta (Homo sapiens) (Q92731 whole entry, looked up): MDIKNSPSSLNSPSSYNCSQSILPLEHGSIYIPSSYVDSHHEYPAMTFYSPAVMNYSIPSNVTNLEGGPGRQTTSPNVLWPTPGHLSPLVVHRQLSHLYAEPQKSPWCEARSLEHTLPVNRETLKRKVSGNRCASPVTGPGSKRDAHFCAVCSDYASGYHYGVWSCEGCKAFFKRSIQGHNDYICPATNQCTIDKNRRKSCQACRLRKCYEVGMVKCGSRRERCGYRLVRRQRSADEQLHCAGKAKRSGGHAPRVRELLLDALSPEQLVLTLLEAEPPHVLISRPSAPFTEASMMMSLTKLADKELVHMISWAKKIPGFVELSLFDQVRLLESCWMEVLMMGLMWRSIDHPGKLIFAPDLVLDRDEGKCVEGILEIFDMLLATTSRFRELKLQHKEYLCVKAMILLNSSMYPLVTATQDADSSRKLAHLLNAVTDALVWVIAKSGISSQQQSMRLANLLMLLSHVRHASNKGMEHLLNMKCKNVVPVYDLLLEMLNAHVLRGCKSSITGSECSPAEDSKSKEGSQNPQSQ
Chain of Androgen receptor (Homo sapiens) (P10275 whole entry, looked up): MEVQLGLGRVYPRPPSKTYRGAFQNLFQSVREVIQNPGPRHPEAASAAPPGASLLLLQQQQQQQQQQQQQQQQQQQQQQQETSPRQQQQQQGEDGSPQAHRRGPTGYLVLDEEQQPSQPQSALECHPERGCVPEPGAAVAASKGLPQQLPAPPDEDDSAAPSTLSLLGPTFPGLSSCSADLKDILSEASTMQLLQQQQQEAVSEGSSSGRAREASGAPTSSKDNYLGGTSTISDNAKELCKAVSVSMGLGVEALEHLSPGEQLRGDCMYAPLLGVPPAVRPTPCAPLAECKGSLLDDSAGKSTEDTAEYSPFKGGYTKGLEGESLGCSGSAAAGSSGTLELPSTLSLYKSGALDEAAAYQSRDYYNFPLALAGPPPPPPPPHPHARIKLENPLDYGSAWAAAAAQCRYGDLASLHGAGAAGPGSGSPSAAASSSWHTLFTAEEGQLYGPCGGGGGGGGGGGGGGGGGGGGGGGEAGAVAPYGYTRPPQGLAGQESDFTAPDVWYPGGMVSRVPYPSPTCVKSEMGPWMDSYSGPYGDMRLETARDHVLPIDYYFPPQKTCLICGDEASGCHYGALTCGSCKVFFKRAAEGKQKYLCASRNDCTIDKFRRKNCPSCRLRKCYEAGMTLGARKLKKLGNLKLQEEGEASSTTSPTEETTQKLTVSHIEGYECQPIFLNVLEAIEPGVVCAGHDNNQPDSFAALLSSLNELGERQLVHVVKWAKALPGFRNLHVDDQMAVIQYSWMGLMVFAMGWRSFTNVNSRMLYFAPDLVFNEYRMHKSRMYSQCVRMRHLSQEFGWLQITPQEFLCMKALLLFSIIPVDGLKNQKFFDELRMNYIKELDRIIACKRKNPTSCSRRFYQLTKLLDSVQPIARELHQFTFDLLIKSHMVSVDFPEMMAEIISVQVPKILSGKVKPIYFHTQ

O=C(COCCOCCOCC(=O)Nc1c(I)cc(I)c(C(=O)O)c1I)Nc1c(I)cc(I)c(C(=O)O)c1I
inactive: Potency [1] | Potency [2] | outcome [3] | Potency [4] | Potency [5] | outcome [6] | Potency [7] | outcome [8] | outcome [9] | outcome [10] | outcome [11] | Potency [12] | Potency [13] | Potency [14] | Potency [15] | outcome [16] | outcome [17]

F[Si-2](F)(F)(F)(F)F
inactive: Potency [1] | Potency [2] | outcome [3] | Potency [4] | Potency [5] | outcome [6] | outcome [18] | outcome [8] | outcome [9] | outcome [10] | outcome [11] | Potency [12] | Potency [13] | Potency [14] | Potency [19] | Potency [15] | outcome [16] | outcome [17]

Cc1c(C(C)C)c(=O)n(-c2ccccc2)n1C
inactive: Potency [1] | Potency [2] | outcome [3] | Potency [5] | outcome [6] | Potency [7] | outcome [8] | outcome [9] | Potency [12] | Potency [13] | Potency [15] | outcome [16] | outcome [17]
active: Potency [4] 1060 nM

CO[Si](CCCS)(OC)OC
inactive: Potency [1] | Potency [2] | outcome [3] | Potency [4] | Potency [5] | Potency [7] | outcome [8] | outcome [9] | outcome [10] | outcome [11] | Potency [12] | Potency [13] | Potency [14] | Potency [19] | outcome [16] | outcome [17]

CC(C)CCCCCCOC(=O)C1CCCCC1C(=O)OCCCCCCC(C)C (stereo not given)
inactive: Potency [1] | Potency [2] | outcome [3] | Potency [4] | Potency [5] | Potency [7] | outcome [18] | outcome [8] | outcome [9] | outcome [10] | outcome [11] | Potency [13] | Potency [14] | Potency [19] | Potency [15] | outcome [16] | outcome [17]

NS(=O)(=O)c1cc2c(cc1Cl)NC(C(Cl)Cl)NS2(=O)=O (stereo not given)
inactive: Potency [1] | Potency [2] | outcome [3] | Potency [4] | Potency [5] | outcome [6] | outcome [18] | outcome [8] | outcome [10] | outcome [11] | Potency [12] | Potency [13] | Potency [14] | Potency [19] | Potency [15] | outcome [16] | outcome [17]

CCCCC(CC)CNC(=O)CC(C)OC(=O)CCC(=O)O (stereo not given)
inactive: Potency [1] | Potency [2] | outcome [3] | Potency [4] | Potency [5] | Potency [7] | outcome [20] | outcome [8] | outcome [9] | outcome [10] | outcome [11] | Potency [12] | Potency [13] | Potency [14] | Potency [19] | Potency [15] | outcome [16] | outcome [17]

O=c1[nH]c(=O)c2[nH]c(=O)[nH]c2[nH]1
inactive: viability change, negative = cytotoxic [1] -3.05% [at 8.39 µM] | viability change, negative = cytotoxic [2] 0.704% [at 8.39 µM] | activity change [3] 0.435% [at 8.39 µM] | activity change, negative = inhibition [4] 16.8% [at 8.39 µM] | activation [5] -1.14% [at 8.39 µM] | activity, negative = inhibition [6] 11.9% [at 8.39 µM] | activity change, negative = cytotoxicity [18] 0.228% [at 8.39 µM] | activity change, negative = cytotoxicity [8] 3.94% [at 8.39 µM] | activation [9] 0.0928% [at 8.39 µM] | cAMP activity change [10] -3.72% [at 8.39 µM] | activity change, negative = inhibition [11] 0.717% [at 8.39 µM] | activity change, negative = cytotoxicity [12] 1.17% [at 8.39 µM] | activation [13] -0.558% [at 8.39 µM] | activity change, negative = inhibition [14] 0.247% [at 8.39 µM] | activity change, negative = cytotoxicity [19] -11.7% [at 8.39 µM] | activity change, negative = cytotoxicity [15] -1.97% [at 8.39 µM] | viability change, negative = cytotoxic [16] 2.42% [at 6.97 µM] | activity change, negative = cytotoxicity [17] -0.0048% [at 6.97 µM]
